What was measured:
[1] = target: RAC-alpha serine/threonine-protein kinase (Homo sapiens) (UniProt P31749); settings: at 1 µM
[2] = target: RAC-alpha serine/threonine-protein kinase (Homo sapiens) (UniProt P31749); settings: at 10 µM

Chain of RAC-alpha serine/threonine-protein kinase (Homo sapiens) (P31749 whole entry): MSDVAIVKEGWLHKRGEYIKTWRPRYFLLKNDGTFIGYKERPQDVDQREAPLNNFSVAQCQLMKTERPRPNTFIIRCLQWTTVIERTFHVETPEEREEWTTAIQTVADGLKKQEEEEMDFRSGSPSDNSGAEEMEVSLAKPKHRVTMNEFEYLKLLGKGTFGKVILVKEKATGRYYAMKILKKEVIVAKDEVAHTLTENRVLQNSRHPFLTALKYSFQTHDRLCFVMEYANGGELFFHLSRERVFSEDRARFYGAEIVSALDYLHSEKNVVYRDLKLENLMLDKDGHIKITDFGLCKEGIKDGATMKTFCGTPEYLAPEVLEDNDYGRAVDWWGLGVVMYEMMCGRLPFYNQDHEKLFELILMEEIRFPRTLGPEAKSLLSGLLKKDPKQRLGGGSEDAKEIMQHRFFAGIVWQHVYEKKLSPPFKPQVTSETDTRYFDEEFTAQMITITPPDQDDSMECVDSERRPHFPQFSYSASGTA

SMILES | residual activity [1] | residual activity [2]
O=C1Nc2cc(Br)ccc2/C1=C1/Nc2ccccc2/C1=N\O | 114% | 107%
O=Nc1c(-c2c(O)[nH]c3ccccc23)[nH]c2ccccc12 | 107% | 98%
CC(C)n1cnc2c(NCc3ccccc3)nc(NCCCO)nc21 | 107% | 110%
CCC(=O)Nc1ccc2ncnc(Nc3cccc(Br)c3)c2c1 | 99% | 106%
Nc1nc(Nc2ccc(S(N)(=O)=O)cc2)nn1C(=O)c1c(F)cccc1F | 104% | 103%
Oc1c2ccccc2c2c3c(cccc13)N=N2 | – | 110%
N#C/C(=C\c1ccc(O)c(O)c1)C(=O)NCc1ccccc1 | 103% | 120%
Nc1n[nH]c2nnc(-c3c(-c4ccccc4)nn4ccccc34)cc12 | 111% | 99%
Cc1ccc(S(=O)(=O)/C=C/C#N)cc1 | 107% | 112%
Oc1ccc(Nc2nc(-c3ccc(Cl)cc3)cs2)cc1 | 124% | 94%
Nc1ncnc2c1c(-c1ccc(Oc3ccccc3)cc1)cn2C1CCCC1 | 105% | 111%
O=[N+]([O-])c1ccc(-c2nc(-c3ccc(F)cc3)c(-c3ccncc3)[nH]2)cc1 | 112% | 103%
CC(=O)c1ccc(N2CCOCC2)cc1O | 101% | 111%
Oc1ccc(-c2nc(-c3ccc(F)cc3)c(-c3ccncc3)[nH]2)cc1 | 113% | 112%
Cc1cccc(-c2[nH]c(C(C)(C)C)nc2-c2ccc3c(c2)OCO3)n1 | 100% | 107%
O=C(Nc1cccc(Nc2cc(Nc3cccc(C(F)(F)F)c3)ncn2)c1)C1CC1 | 96% | 99%
c1ccc2c(-c3ccncc3)c[nH]c2c1 | 103% | 104%
O=S(=O)(NCCNC/C=C/c1ccc(Br)cc1)c1cccc2cnccc12 | – | 22%
CO[C@H]1C[C@@H]2CC[C@@H](C)[C@@](O)(O2)C(=O)C(=O)N2CCCC[C@H]2C(=O)O[C@H]([C@H](C)C[C@@H]2CC[C@@H](O)[C@H](OC)C2)CC(=O)[C@H](C)/C=C(\C)[C@@H](O)[C@@H](OC)C(=O)[C@H](C)C[C@H](C)/C=C/C=C/C=C/1C | 105% | 98%
CC(C)n1cnc2/c(=N/c3cccc(Cl)c3)nc(NCCO)[nH]c21 | 111% | 109%

From ChEMBL document CHEMBL2218924, “A broad activity screen in support of a chemogenomic map for kinase signalling research and drug discovery” (Biochem J, 2013)
